Bioassay records (PubChem)
These entries were drawn from the full list.
aSyn 5UTR act – Activators via SNCA 5'UTR binding, MLPCN; alpha-synuclein 5'UTR reporter, activators screen; activity score, % (tested at 7.5 µM), hits read low; actives 7.1% (n = 300,000); in the data active = activity score below about -60%
Numbers without * were called inactive.

SMILES	aSyn 5UTR act
CCN(C(=O)c1cc2c(=O)n3ccccc3nc2s1)C1CCCCC1	-71*
O=C(c1ccc(-c2ccccc2Cl)o1)N1CCN(S(=O)(=O)c2cccs2)CC1	-114*
COc1ccc2nc(NC(=O)Nc3cccc4ccccc34)sc2c1	-103*
c1ccc(Nc2ccnc(Nc3ccccc3)n2)cc1	-100*
C/C(=C\C(=O)c1ccccc1)Nc1ccc(N2CCOCC2)cc1	-63*
Cc1ccc(C(C)C)c(OCc2ccc(C(=O)N/N=C/c3ccc(O)cc3O)cc2)c1	96
Clc1ccc(/C=C/c2nc3ccccc3[nH]2)c(Cl)c1	68
Cn1c(C(=O)NCc2ccccn2)cc2c(=O)n3ccccc3nc21	-89*
COc1cc(NC(=O)c2csc3c2CCCC3)ncn1	-153*
Cc1cc2nc(N)sc2cc1C	-64*
CNc1oc(/C=C/c2cccc(OC)c2)nc1C#N	-180*
O=C(CCc1ccccc1)Nc1ccccc1	-80*
Cc1ccc(N2CSC3=C(C#N)C(c4cccs4)CC(=O)N3C2)cc1 (centres undefined)	-131*
O=C(O)/C=C/c1ccc2ccccc2n1	-64*
Cc1ccc(-c2cc(-c3cccs3)[nH]n2)c(O)c1	-128*
O=C(NCc1cccs1)c1cc(-c2cccs2)on1	-169*
O=C(O)Cc1sc(Nc2ccc(F)cc2)nc1-c1cccs1	-132*
Cc1ccc(-c2cc(C(=O)N/N=C/c3c(C)nn(-c4ccccc4)c3C)[nH]n2)cc1	66
Cc1cc(NC(=O)c2sc3ccccc3c2O)no1	-64*
CC(/C=N/NC(=O)c1cc(-c2ccncc2)nc2ccccc12)=C\c1ccco1	86
Cc1ccc(-c2nn(CC(=O)NCc3cc(-c4nn(C)c(=O)c5ccccc45)ccc3C)c(=O)c3ccccc23)cc1	114
Cc1cc2ccccn2c1C(=O)Nc1cccc(Cl)c1	-113*
Cc1cc(N2CCCCC2)nc2ccc(NC(=O)CCC(=O)NCCC(C)C)cc12	-131*
O=C(O)C(C(=O)/C=C/c1ccco1)=C1SCCS1	-69*
CCOC(=O)N/N=C\C=C\c1ccc2c(c1)OCO2	-121*
SMILES	aSyn 5UTR act
CC(=O)c1ccc(NC(=O)c2cc(Cl)sc2Cl)cc1	-156*
CC(C)c1[nH]nc2c1C(c1ccco1)C(C#N)=C(N)O2 (centres undefined)	-133*
C=C(C)CNC(=S)N/N=C/c1ccc(N2CCOCC2)cc1	-64*
Cc1ccc(S(=O)(=O)Nc2ccccc2-c2ccccc2)cc1	54
Cc1ccc(/C=N/Nc2cccc3cccnc23)c(O)c1	-271*
O=C(Nc1ccc(-c2csc(Nc3ccccc3)n2)cc1)c1ccccc1	-87*
CC1(C)CC(=O)c2sc(NC(=O)c3ccco3)nc2C1	-120*
COc1ccccc1N1CCN(/N=C/c2cc(Br)ccc2F)CC1	-93*
Nc1ccccc1-c1nnc(-c2ccc(-c3ccccc3)cc2)o1	-192*
NN/C(=C\[N+](=O)[O-])Nc1ccccc1	-70*
O=C(COc1ccc(F)cc1)Nc1nccs1	-91*
COc1ccc(/C=C/C(=O)NC(=S)NNC(=O)c2cnccn2)cc1	75
O=C(/C=C/Nc1ccc(F)c(Cl)c1)c1ccco1	-148*
CCOc1cc(C(C(=O)NCC2CCCO2)N(C(=O)Cn2nnc3ccccc32)c2ccc(C(C)=O)cc2)ccc1O (centres undefined)	-67*
Cc1ccccc1NC(=O)/C=C/c1cccs1	-119*
CC(C)NC(=O)c1ccc2c3n(nc2c1)-c1ccc(Cl)cc1CO3	-176*
Cc1cc(C(=O)Nc2sc3c(c2C#N)CCCCC3)cs1	-94*
Oc1csc(Cc2nc(-c3ccc4ccccc4c3)cs2)n1	-236*
COc1cccc(COc2ccc3ccc(=O)oc3c2)c1	-139*
O=c1[nH]c(-c2cccnc2)nc2sc(-c3ccccc3)cc12	-119*
Nc1ccccc1C#Cc1ccc2[nH]ccc2c1	-174*
Cc1ccc(C(=O)N/C(=C\c2ccccc2)C(=O)OCc2ccccc2)cc1	-122*
Cc1ccc(SCCN2CCC(C)CCC2=O)cc1 (centres undefined)	-153*
Cn1cccc1/C=N/NC(=O)c1ccccn1	-71*
Cc1cc(C)nc(SCC(=O)N2CCc3ccccc32)n1	-78*
SMILES	aSyn 5UTR act
O=C(c1cc(COc2ccc(F)cc2F)on1)N1CC2C[C@@H]3CC1C[C@H](C2)C3	-97*
COc1ccccc1OCCCC(=O)Nc1nccs1	-97*
O=C(NC1CCCCC1)c1cc(-c2ccc(O)cc2)on1	-153*
COc1ccc(OCCOC(=O)c2cccc(-n3cnnn3)c2)cc1	-81*
Cc1cc(C)n2c(Br)c(CSc3nc4ccccc4s3)nc2n1	-79*
CC(=O)N(C(C)=O)c1ncc2c([nH]c3ccccc32)c1C#N	65
CNS(=O)(=O)c1ccc(NC(=O)c2ccccn2)cc1	-73*
COc1cccc(N(C(=O)c2cccs2)c2nc3ccccc3s2)c1	-154*
Cc1ccc(Nc2nc3ccccc3[nH]2)nc1	-220*
CCCn1nnc(NC(=O)c2ccc3c(c2)OCO3)n1	-90*
O=C(CNc1ccc(Br)cc1)c1ccc(Br)s1	-68*
Cc1ccc2nc(SCC(=O)N3CCCC3)[nH]c2c1	-129*
CC(=O)N/N=C\c1ccccc1OC/C=C/c1ccccc1	-128*
CCc1ccc(/C=C/c2c([N+](=O)[O-])c(=O)n(C)c(=O)n2C)cc1	-62*
CCOC(=O)c1ccc2ncc(-c3ccccc3)nc2c1	-160*
COc1ccc(C(=O)Nc2ccc(N3CCCC3)cc2)cc1OC	-166*
COc1ccc2cc1Oc1ccc(cc1)CC1c3c(cc(OC)c4c3Oc3cc5c(cc3O4)CCNC5C2)CCN1C (centres undefined)	114
Cc1nn(-c2ccccc2)c(Cl)c1/C=N/NC(=O)c1ccccc1F	-89*
CCn1cc(Br)c(C(=O)Nc2ccc(OC)cc2)n1	-118*
CN(C1=C(N2CCOCC2)C(=O)c2ccccc2C1=O)c1ccccc1	39
N#CC(=C1CCCC1)c1nc(-c2ccccc2O)cs1	-209*
COCCn1c(=O)c2c(nc3n2CC(C)CN3CCc2ccccc2)n(C)c1=O (centres undefined)	67
CCOC(=O)C(=CN=C(N)Nc1nc2ccccc2o1)C(=O)OCC	-119*
CCCCc1nc2cc(C(=O)N(C)C3CCOCC3)ccc2o1	-165*
CCOC(=O)C1CCN(C(=O)/C=C/c2ccccc2)CC1	-139*
SMILES	aSyn 5UTR act
O=C(/C=C/c1ccco1)NC(=S)Nc1nc(-c2ccc(Cl)cc2)cs1	-76*
Cc1ccc(/C=N/NC(=O)c2ccco2)cc1	-94*
O=C(c1cnn(-c2cccc(F)c2)c1)c1ccccc1O	-194*
S=C(Nc1ccccn1)c1ccccn1	-115*
O=C(Nc1ccc(Br)cc1)N1CCCCC1	-63*
CCn1ccnc1CNC(=O)c1ccc2oc(CCCc3ccccc3)nc2c1	-75*
CCc1c(C(=O)N/N=C/c2ccc(OCc3ccc(F)cc3)c(OC)c2)nnn1-c1nonc1N	-128*
Cc1csc(NC(=O)Nc2cccc(Cl)c2)n1	-203*
